# Assay results: PubChem BioAssay (NCATS)
# Values joined by “and” are separate entries in the source; they are usually repeats but may differ in a detail not shown here. Identical values can stand only once. Records with an inconclusive call do not appear. Values without a mark were called inactive. Active and inactive are the calls of the source. The call rests on the fitted dose curve; in most records, active means well fitted activation curve with a large enough effect; inconclusive means small, poorly fitted or top-dose-only effect; inactive means no such curve, though single readings can be large or run the other way.
# Biological target: Cellular tumor antigen p53 (Homo sapiens) (UniProt P04637)
# Assay: Primary qHTS for small molecule compounds that upregulate eGFP-tagged delta133p53alpha (in N-terminal) cells. (AID 2060322); further: nearly all actives have a fitted effect of over 75% in size;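 on activation: series mostly up to about 56 µM; 0% = DMSO vehicle and 100% = reference activator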
# Details: NCI-H358 eGFP-delta133p53alpha fluorescence, 24 h; activation: hits give high values
# Outline: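 NCI-H358 cells pre-induced 24 h with 10 ng/ml doxycycline for eGFP-delta133p53alpha, plated dox-free and exposed 24 h at 37C to titrated compounds. Fixed, Hoechst-stained; gated GFP peak intensity by laser scanning cytometry, normalized to DMSO (0%) and 57.5 uM 5-azacytidine (100%).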
# Potency means the concentration at half of the fitted maximal effect.
# Sequence of Cellular tumor antigen p53 (Homo sapiens) (P04637 whole entry, looked up): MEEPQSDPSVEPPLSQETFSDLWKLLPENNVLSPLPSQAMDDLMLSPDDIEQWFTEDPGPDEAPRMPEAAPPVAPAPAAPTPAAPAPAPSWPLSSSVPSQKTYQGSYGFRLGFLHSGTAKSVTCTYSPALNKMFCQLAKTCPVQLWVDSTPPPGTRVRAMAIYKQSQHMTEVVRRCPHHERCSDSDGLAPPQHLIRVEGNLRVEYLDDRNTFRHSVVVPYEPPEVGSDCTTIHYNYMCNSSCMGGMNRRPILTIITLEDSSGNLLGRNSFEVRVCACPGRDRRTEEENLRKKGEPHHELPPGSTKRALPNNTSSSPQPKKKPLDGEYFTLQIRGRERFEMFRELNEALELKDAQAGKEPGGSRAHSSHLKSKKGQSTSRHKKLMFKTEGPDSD
SMILES,activation,Potency
CCC(C)(C)c1ccc(CC(C)CN2C[C@@H](C)O[C@@H](C)C2)cc1 (some centres not stated),-16.4%,
Cc1[nH]nc2ccc(-c3cncc(OC[C@@H](N)Cc4ccccc4)c3)cc12,,21.7 µM (active)
O=C(NC(Cc1cc(=O)[nH]c2ccccc12)C(=O)O)c1ccc(Cl)cc1 (configuration not stated),-0.837% and -7.77%,
CO[C@@H]1[C@H](N(C)C(=O)c2ccccc2)C[C@H]2O[C@]1(C)n1c3ccccc3c3c4c(c5c6ccccc6n2c5c31)C(=O)NC4,25.1%,
CCOc1cc(N)c(Cl)cc1C(=O)NCC1CN(Cc2ccc(F)cc2)CCO1 (configuration not stated),-2.82% and 4.36%,
O=C(Nc1c(Cl)cncc1Cl)c1ccc(OC(F)F)c(OCC2CC2)c1,-4.21%,
CCCC1OC2C[C@@H]3[C@H]4CCC5=CC(=O)C=C[C@]5(C)[C@H]4C(O)C[C@]3(C)[C@]2(C(=O)CO)O1 (some centres not stated),16.2%,
COC(=O)Nc1ccc(-c2nc(N3CCOCC3)c3cnn(C4CCN(C(=O)OC)CC4)c3n2)cc1,11.3%,
COc1ccc(-c2coc3cc(O)cc(O)c3c2=O)cc1,22.8%,
NC(=NCCCCCCN=C(N)N=C(N)Nc1ccc(Cl)cc1)N=C(N)Nc1ccc(Cl)cc1,19.1%,
CCCCOCCOc1nc(-c2ccc(C(=O)O)c(F)c2)sc1C,13.4%,
CC(=O)OC[C@@H]1O[C@@H](n2ccc(=O)[nH]c2=O)[C@H](OC(C)=O)[C@H]1OC(C)=O,5.73%,
